This note sets out measurements from PubChem BioAssay AID687014 (The Scripps Research Institute Molecular Screening Center, 2013).

Among all 370,000 compounds or so, about 6,800 (1.8%) were called active. This excerpt belongs to a sample that is enriched for actives. Values without a mark were called inactive.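 Rule for the calls: active = activation above a cutoff set at the mean of all screened compounds plus 3 SD (cut at about 10% in these data); inactive = the rest.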

This assay concerns Nuclear hormone receptor DAF-12 (Heterodera glycines), GAL4 fusion. The assay can be described thus: hgDAF-12 GAL4 fusion reporter activation – cell-based, luminescence, HEK293, UAS-luciferase, primary screen (AID 687014).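 Note: 0% = DMSO wells and 100% = sodium butyrate wells.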 Conditions: HEK293 GAL4-hgDAF12 UAS-luciferase reporter, agonist luminescence; at 6.8 µM; hits give high values; normalized to butyrate control. (Reporter assays use an easily measured gene product as a stand-in for the process of interest.)
As for `C=CS(=O)(=O)N(Cc1nnn(Cc2ccccc2)c1Br)[C@H](C(=O)OC)C(C)C`, the activation is -3.42%.

With `Cc1nn(-c2ccccc2)c2[nH]c(C(F)(F)F)cc(=O)c12`, the activation is 0.5%.

For the compound `COc1ccc(-n2c(COc3ccc(C)cc3)nnc2SCC(=O)Nc2ccc(Oc3ccccc3)cc2)cc1`, the activation was 3.51%.

Consider `COCCNC(=O)Cn1cc2c(n1)CCCCC2`, for which the activation is 0.5%.

Consider `COCCN(C(=S)Nc1ccccc1OC)C1CCN(C(C)C)CC1`, for which the activation is -3%.

As for `CC(C(=O)N=Nc1c(O)n(C)c2ccc(Br)cc12)n1cnc2ccccc2c1=O` (configuration not stated), the activation is 0.17%.

`CCCCN1CCN(C(=O)c2ccc3c(c2)NC(=O)C(C)(C)O3)CC1`: the activation was 1.81%.

`COc1cccc(-c2nc(CS(=O)(=O)CC(=O)NCCc3ccc(OC)c(OC)c3)c(C)o2)c1`: the activation is 0.2%.

In the case of `COc1ccc2c(C(C)c3ccc(N)cc3)cn(C)c2c1` (configuration not stated), the activation is 0.29%.

Turning to `COc1ccc(Nc2cc(=O)n(-c3ccccc3)c3c2c(=O)n(C)c(=O)n3C)cc1`, the activation was -1.79%.

Regarding `Cc1ccc(C(=O)Nc2ccc(C)c(S(=O)(=O)N(C)C)c2)s1`, the activation is 17.3% (active).

On to `Cc1ccc(OCCCC(=O)Nc2ccc3c(c2)OCCO3)cc1`, for which the activation is -2.83%.

In the case of `COC[C@@H]1CCCN1c1ccc2c(c1)O[C@H](C)CCN(C1CC1)S2(=O)=O`, the activation was 1.95%.

Consider `O=C(Nc1ccon1)c1sc2ccccc2c1Cl`, for which the activation was 11.2% (active).

For `Cc1ccc(NC(=O)c2csc3c2CCCC3)cc1`, the activation is 23% (active).

In the case of `COc1ccc(C(=O)NCC[N+](C)(C)C)cc1`, the activation was -0.85%.

Take `CN1OC[C@@H]2CN(C(=O)c3ccc(-c4ccccc4)cc3)[C@H](c3ccc(-c4cccc(F)c4)cc3)C[C@@H]21`: the activation was 2.92%.

Regarding `O=C(Nc1ccc(F)cc1)c1cc2c(s1)CCCC2`, the activation is 10.8% (active).

For the compound `Cc1cc(Br)cn2c(Cc3ccccc3C(F)(F)F)c(-c3ccc(Cl)cc3)nc12`, the activation was 0.95%.

Consider `COc1ccc(-n2c(C)nn(CC3CC3)c2=O)cc1`, for which the activation is -0.88%.

Consider `Cn1ncc2c(NNC(=O)Cc3cccc4ccccc34)ncnc21`, for which the activation was -0.95%.

As for `CC(C)N1CCCCC(NC(=O)C(C)(C)C)C1=O` (configuration not stated), the activation is 0.58%.

For `CC(=O)O[C@@]1(C(C)=O)CCC2[C@H]3C=C(C)C4=CC(=O)CC[C@@]4(C)C3CC[C@]21C` (some centres not stated), the activation is -4.47%.

Regarding `Cc1nc(CNc2ncnc3ccc(-c4ccc5c(c4)OCO5)cc23)cs1`, the activation was 1.56%.

In the case of `CC(=O)N1Cc2ccccc2CC1C(=O)O` (configuration not stated), the activation was 2.94%.

With `O=C(C=CC(=O)Nc1ccc(F)cc1F)Nc1ccc(F)cc1F`, the activation was -0.27%.

As to `COC(=O)c1ccccc1SC1CC(=O)N(c2cccc(C)c2)C1=O` (configuration not stated), the activation is -0.2%.

Consider `COC(=O)c1cc(S(=O)(=O)N2CCN(C(=O)C3CCCO3)CC2)cn1C` (configuration not stated), for which the activation was -0.48%.

Regarding `CC[C@@H](CCC(=O)N(c1ccccc1)c1ccccc1)C1CC1`, the activation is 0.58%.

Turning to `Cc1ccc(S(=O)(=O)NCCC(=O)NCc2ccc(Cl)cc2)cc1C`, the activation is 1.13%.

In the case of `COC(=O)c1ccc(CSc2nnc(NC(C)C)s2)cc1`, the activation is -0.67%.

On to `CC1(c2ccc(Cl)cc2)NC(=O)N(CC(=O)c2ccc3c(c2)OCO3)C1=O` (configuration not stated), for which the activation is -1.6%.

Regarding `Cc1cc(Cl)ccc1OCc1nc(-c2ccncc2)no1`, the activation was 14% (active).

As to `O=C(Nc1ccn(Cc2ccccc2)n1)c1cccc(F)c1`, the activation was 20% (active).

On to `Cc1ccc(-c2nc(-c3ccncc3)no2)c(C)c1`, for which the activation is 12.5% (active).

On to `Cc1cc(C)c(C#N)c(SCC(=O)NN2CC(=O)N(c3ccccc3F)CC2=O)n1`, for which the activation is -2.6%.

In the case of `NS(=O)(=O)c1cc(C(=O)NCCOc2ccccc2)c(Cl)cc1Cl`, the activation is -5.7%.

Turning to `O=C(Nc1c(Cl)c(C2CC2)nn1-c1ccccc1)C(Cl)(Cl)Cl`, the activation is -2.93%.

For the compound `Cc1ccc(CSc2nnc(SCC(=O)NN=Cc3cc(Br)ccc3F)s2)cc1`, the activation is 6.25%.

Turning to `Cc1ccc2nc(CN(C)C(=O)[C@@H](Cc3ccccc3)NC(=O)[C@H]3O[C@@H](n4ccc(=O)[nH]c4=O)[C@H](O)[C@@H]3O)[nH]c2c1`, the activation was -0.28%.

Regarding `CC(=O)N1C[C@@H](CO)[C@@H](N(C)C(=O)C(C)(C)C)C[C@H]1c1ccccc1Br`, the activation is 4.28%.

On to `O=C(CSc1nc2ccccc2c(=O)n1Cc1ccc(F)cc1)NCC1CCCO1` (configuration not stated), for which the activation is 0.43%.

On to `O=C(CSc1cccc[n+]1[O-])c1ccc(-c2ccccc2)cc1`, for which the activation was 10.8% (active).

For `O=C(CCc1ccccc1F)N1CCN(c2ccccc2)CC1`, the activation is 0.77%.

On to `C=C(C)C1CC23C(=O)C4(C(=O)c5ccccc5)C[C@@]5(C)CCC(CC2C1(C)C)(C4=O)C35OC` (some centres not stated), for which the activation was -0.57%.

In the case of `COc1cccc(CSc2nnc(-c3cccnc3)n2Cc2ccccc2)c1`, the activation is 1.72%.

Take `CC(C)N1CCCCC(NC(=O)c2ccc3ccccc3c2)C1=O` (configuration not stated): the activation is -0.24%.

Turning to `Cc1cnc(NC(=O)c2ccccn2)s1`, the activation was 16.5% (active).

On to `CSCCC(NC(=O)c1ccco1)C(=O)NCCc1ccc(F)cc1` (configuration not stated), for which the activation is 0.46%.

In the case of `COC1=C[C@H](C(=O)NCCNC(C)=O)[C@H](C)[C@@H](c2ccccc2)CC1=O`, the activation was -1.27%.

Take `NC(=O)C1(Nc2ccc(-c3ccccc3)cc2)CCCC1`: the activation is 0.26%.

`Cc1ccc2oc(C(=O)N3CCN(C)C[C@@H]3C(C)C)c(C)c2c1`: the activation was 2.43%.

Take `O=C(NCCc1ccc(F)cc1)c1ccc(S(=O)(=O)N2CCCCC2)cc1`: the activation is -1.32%.

Turning to `Cc1nc(N2CCCCC2)sc1C=O`, the activation was 1.15%.

Regarding `Cn1c(NC(=O)c2ccccc2)nc2ccccc21`, the activation was 15.2% (active).

Take `CCSc1ccccc1C(=O)NCc1ccc(OC)cc1`: the activation was -1.12%.

Consider `CC(C)NC(=S)N1CCN(S(C)(=O)=O)CC1`, for which the activation was 2.81%.
